ChEMBL document CHEMBL1961873, “Compounds: GSK PKIS; Assays: Nanosyn kinase panel” (2012)

Assays:
[1] = target: Tyrosine-protein kinase CSK (Homo sapiens) (UniProt P41240); details: at 1 µM;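 also: each value is an averaged inhibition reading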
[2] = target: T1, Discoidin domain-containing receptor 2 (Homo sapiens) (UniProt Q16832); details: at 0.1 µM
T1 sequence (whole entry): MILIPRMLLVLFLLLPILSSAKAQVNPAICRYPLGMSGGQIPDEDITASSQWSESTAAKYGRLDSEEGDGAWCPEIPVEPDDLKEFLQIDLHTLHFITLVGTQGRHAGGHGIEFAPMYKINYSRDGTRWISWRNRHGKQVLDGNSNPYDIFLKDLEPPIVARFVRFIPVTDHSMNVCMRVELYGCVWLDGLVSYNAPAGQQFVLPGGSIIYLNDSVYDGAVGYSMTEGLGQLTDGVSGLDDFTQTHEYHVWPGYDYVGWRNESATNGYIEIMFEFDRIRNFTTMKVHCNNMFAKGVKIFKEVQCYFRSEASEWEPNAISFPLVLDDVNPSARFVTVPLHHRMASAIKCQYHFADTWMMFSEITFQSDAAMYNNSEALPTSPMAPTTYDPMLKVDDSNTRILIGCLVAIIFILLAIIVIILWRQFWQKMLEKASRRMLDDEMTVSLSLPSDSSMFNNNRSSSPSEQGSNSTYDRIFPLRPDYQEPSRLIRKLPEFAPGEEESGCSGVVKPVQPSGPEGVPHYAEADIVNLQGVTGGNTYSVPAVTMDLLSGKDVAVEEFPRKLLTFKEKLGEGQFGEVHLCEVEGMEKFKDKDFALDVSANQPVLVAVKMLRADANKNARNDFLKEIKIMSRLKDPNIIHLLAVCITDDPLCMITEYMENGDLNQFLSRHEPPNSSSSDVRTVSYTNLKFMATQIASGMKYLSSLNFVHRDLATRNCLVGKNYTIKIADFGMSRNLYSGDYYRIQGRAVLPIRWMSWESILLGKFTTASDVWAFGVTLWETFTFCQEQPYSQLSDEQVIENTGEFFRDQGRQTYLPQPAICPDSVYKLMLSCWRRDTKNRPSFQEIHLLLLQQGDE

[3] = target: T1, Discoidin domain-containing receptor 2 (Homo sapiens); details: at 1 µM
[4] = target: Epidermal growth factor receptor (Homo sapiens) (UniProt P00533); details: at 0.1 µM
[5] = target: Epidermal growth factor receptor (Homo sapiens) (UniProt P00533); details: at 1 µM
[6] = tested on: Epidermal growth factor receptor (Homo sapiens), P00533 [L858R]; details: at 0.1 µM
[7] = tested on: Epidermal growth factor receptor (Homo sapiens), P00533 [L858R]; details: at 1 µM
[8] = tested on: Epidermal growth factor receptor (Homo sapiens), P00533 [L861Q]; details: at 0.1 µM
[9] = tested on: Epidermal growth factor receptor (Homo sapiens), P00533 [L861Q]; details: at 1 µM
[10] = tested on: Epidermal growth factor receptor (Homo sapiens), P00533 [T790M]; details: at 0.1 µM
[11] = tested on: Epidermal growth factor receptor (Homo sapiens), P00533 [T790M]; details: at 1 µM
[12] = tested on: Epidermal growth factor receptor (Homo sapiens), P00533 [L858R,T790M]; details: at 0.1 µM
[13] = tested on: Epidermal growth factor receptor (Homo sapiens), P00533 [L858R,T790M]; details: at 1 µM
[14] = target: Ephrin type-A receptor 2 (Homo sapiens) (UniProt P29317); details: at 0.1 µM
[15] = target: Ephrin type-A receptor 2 (Homo sapiens) (UniProt P29317); details: at 1 µM
[16] = target: T2, Ephrin type-A receptor 3 (Homo sapiens) (UniProt P29320); details: at 0.1 µM
T2 sequence (whole entry): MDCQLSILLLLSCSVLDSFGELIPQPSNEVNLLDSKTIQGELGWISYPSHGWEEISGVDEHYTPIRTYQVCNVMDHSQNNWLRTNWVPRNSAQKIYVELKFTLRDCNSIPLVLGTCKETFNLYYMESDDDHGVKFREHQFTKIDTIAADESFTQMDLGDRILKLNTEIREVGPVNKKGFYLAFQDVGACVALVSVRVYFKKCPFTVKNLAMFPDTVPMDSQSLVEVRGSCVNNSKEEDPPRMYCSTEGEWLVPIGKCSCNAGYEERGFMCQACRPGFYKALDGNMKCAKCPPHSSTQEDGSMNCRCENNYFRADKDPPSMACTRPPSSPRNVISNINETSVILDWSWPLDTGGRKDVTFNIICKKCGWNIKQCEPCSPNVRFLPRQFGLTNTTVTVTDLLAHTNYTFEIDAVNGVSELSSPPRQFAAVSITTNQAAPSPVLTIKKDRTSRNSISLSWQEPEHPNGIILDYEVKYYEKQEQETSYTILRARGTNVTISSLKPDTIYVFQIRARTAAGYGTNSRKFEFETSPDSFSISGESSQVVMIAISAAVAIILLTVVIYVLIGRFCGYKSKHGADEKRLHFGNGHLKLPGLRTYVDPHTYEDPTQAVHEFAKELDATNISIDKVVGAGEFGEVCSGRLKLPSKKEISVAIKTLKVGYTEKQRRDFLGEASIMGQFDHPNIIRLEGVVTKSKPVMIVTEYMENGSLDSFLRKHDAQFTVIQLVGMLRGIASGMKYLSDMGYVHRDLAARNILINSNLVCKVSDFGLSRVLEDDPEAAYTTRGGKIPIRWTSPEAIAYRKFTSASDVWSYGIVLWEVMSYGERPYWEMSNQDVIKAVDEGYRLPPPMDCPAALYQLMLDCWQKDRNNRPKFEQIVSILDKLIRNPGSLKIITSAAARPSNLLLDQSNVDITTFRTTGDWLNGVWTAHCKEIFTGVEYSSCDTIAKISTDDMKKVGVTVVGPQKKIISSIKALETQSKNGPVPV

[17] = target: T2, Ephrin type-A receptor 3 (Homo sapiens); details: at 1 µM
[18] = target: Ephrin type-A receptor 4 (Homo sapiens) (UniProt P54764); details: at 0.1 µM
[19] = target: Ephrin type-A receptor 4 (Homo sapiens) (UniProt P54764); details: at 1 µM
[20] = target: T3, Ephrin type-B receptor 2 (Homo sapiens) (UniProt P29323); details: at 0.1 µM;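 also: reported as mean inhibition of EPHB2, from the GSK PKIS dataset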
T3 sequence (whole entry): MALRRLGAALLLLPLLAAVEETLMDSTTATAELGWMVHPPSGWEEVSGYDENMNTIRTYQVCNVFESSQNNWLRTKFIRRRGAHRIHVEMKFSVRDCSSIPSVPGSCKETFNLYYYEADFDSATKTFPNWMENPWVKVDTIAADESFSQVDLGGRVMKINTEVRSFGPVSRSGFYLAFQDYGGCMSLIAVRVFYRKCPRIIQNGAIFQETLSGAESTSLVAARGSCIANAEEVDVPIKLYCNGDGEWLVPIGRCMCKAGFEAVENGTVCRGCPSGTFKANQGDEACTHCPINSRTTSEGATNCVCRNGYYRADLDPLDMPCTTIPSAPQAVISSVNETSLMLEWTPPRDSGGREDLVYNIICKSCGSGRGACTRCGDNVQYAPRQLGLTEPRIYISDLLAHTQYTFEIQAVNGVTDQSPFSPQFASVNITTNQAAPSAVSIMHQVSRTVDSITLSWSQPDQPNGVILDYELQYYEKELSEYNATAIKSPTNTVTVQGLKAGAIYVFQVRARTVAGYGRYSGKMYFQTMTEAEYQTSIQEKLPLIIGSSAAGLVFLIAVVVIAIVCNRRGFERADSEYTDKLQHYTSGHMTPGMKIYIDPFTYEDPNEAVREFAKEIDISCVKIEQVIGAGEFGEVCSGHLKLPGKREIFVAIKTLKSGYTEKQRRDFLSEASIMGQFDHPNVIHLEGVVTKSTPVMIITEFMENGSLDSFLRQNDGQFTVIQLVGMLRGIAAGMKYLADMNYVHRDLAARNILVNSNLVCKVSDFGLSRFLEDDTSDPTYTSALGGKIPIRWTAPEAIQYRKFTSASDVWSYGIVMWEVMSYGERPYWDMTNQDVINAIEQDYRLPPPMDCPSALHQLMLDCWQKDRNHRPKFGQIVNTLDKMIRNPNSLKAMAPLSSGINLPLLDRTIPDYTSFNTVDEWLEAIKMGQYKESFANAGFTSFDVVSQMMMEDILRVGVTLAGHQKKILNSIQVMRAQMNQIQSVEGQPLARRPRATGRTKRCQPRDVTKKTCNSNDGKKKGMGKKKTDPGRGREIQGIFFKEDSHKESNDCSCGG

Sequence of Epidermal growth factor receptor (Homo sapiens), P00533 [T790M] (P00533 whole entry T790M): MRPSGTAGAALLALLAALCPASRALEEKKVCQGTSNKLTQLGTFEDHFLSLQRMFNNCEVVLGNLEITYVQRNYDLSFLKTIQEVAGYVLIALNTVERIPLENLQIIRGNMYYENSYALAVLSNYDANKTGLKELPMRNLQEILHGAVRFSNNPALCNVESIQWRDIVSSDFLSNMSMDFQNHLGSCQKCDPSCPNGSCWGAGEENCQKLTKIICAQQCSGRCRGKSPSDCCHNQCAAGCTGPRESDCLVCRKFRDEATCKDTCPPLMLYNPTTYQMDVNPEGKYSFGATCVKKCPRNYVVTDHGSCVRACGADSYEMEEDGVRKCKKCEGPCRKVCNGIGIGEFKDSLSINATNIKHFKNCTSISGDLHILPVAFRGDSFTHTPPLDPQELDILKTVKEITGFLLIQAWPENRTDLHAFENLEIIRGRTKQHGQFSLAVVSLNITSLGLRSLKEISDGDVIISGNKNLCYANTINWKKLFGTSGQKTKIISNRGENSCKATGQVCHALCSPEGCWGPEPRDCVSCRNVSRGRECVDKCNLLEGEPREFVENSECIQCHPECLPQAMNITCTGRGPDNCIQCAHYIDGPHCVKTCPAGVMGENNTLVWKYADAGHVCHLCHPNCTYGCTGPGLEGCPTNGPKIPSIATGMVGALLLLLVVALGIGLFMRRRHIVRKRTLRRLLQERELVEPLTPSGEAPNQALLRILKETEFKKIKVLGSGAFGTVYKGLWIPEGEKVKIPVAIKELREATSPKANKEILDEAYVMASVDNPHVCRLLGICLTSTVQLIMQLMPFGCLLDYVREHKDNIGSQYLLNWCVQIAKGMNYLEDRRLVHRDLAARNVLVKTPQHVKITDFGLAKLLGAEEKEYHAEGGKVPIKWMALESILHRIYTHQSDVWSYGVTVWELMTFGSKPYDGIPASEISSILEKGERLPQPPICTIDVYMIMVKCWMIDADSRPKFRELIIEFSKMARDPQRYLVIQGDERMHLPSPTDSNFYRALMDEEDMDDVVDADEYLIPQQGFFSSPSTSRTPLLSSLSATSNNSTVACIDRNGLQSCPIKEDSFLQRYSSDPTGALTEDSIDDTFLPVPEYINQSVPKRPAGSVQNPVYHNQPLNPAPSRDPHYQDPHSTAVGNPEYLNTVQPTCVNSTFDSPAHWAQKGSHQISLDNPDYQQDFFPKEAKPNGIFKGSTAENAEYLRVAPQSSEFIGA
Sequence of Ephrin type-A receptor 2 (Homo sapiens) (P29317 whole entry): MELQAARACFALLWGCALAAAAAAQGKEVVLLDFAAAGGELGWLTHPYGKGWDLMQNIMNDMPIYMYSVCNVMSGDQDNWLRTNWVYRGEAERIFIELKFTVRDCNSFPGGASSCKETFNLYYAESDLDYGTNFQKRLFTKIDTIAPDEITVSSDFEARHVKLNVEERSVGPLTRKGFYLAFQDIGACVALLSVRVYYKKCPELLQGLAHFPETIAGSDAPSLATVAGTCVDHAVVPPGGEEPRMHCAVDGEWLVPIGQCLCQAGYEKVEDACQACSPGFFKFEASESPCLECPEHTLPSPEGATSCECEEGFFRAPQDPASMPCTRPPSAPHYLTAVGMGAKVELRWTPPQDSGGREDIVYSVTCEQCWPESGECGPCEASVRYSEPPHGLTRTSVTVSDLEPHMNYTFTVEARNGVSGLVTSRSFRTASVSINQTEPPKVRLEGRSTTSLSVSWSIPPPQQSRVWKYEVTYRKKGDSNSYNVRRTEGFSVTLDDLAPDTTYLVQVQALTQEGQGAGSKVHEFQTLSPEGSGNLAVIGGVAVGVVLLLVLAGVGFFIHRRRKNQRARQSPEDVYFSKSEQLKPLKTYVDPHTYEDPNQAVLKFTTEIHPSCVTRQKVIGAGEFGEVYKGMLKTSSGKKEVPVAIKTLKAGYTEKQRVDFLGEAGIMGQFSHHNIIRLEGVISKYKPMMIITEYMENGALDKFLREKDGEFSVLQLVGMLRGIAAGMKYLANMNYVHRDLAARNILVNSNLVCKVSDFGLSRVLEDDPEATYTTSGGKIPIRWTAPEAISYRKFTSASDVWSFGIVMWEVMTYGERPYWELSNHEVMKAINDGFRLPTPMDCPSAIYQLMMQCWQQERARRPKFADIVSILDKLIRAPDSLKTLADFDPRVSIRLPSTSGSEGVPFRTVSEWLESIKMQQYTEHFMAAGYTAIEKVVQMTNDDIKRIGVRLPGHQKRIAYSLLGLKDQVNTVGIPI
Sequence of Epidermal growth factor receptor (Homo sapiens), P00533 [L858R] (P00533 whole entry L858R): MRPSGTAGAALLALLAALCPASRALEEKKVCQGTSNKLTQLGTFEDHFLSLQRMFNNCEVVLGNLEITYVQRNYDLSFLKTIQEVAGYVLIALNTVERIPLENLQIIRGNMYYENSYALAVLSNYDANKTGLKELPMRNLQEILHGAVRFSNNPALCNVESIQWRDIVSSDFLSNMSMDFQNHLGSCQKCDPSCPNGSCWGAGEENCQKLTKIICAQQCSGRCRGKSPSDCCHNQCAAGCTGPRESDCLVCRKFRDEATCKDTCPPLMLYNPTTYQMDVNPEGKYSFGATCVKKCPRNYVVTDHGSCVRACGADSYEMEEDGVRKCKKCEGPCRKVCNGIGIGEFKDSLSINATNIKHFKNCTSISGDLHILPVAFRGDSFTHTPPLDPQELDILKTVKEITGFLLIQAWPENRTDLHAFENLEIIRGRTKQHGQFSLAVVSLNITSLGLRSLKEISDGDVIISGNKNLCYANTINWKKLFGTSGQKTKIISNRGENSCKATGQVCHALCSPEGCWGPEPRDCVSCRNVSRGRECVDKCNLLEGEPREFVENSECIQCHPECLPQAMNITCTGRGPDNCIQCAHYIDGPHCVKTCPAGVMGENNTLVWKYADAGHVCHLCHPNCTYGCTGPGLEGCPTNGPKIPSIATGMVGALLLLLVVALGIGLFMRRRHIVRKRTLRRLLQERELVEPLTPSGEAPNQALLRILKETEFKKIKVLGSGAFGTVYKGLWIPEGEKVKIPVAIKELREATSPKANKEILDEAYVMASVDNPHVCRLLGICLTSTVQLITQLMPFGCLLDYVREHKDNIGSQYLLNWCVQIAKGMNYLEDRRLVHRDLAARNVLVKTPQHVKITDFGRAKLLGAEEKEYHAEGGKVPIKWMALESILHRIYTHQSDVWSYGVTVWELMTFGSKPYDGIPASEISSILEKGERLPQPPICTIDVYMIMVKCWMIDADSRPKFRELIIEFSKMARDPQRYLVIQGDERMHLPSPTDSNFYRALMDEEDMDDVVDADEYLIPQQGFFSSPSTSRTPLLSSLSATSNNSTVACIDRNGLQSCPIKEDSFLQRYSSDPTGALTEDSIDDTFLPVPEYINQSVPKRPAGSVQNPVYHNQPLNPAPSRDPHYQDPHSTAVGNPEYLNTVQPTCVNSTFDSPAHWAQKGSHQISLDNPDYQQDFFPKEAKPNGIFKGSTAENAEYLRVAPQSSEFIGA
Sequence of Ephrin type-A receptor 4 (Homo sapiens) (P54764 whole entry): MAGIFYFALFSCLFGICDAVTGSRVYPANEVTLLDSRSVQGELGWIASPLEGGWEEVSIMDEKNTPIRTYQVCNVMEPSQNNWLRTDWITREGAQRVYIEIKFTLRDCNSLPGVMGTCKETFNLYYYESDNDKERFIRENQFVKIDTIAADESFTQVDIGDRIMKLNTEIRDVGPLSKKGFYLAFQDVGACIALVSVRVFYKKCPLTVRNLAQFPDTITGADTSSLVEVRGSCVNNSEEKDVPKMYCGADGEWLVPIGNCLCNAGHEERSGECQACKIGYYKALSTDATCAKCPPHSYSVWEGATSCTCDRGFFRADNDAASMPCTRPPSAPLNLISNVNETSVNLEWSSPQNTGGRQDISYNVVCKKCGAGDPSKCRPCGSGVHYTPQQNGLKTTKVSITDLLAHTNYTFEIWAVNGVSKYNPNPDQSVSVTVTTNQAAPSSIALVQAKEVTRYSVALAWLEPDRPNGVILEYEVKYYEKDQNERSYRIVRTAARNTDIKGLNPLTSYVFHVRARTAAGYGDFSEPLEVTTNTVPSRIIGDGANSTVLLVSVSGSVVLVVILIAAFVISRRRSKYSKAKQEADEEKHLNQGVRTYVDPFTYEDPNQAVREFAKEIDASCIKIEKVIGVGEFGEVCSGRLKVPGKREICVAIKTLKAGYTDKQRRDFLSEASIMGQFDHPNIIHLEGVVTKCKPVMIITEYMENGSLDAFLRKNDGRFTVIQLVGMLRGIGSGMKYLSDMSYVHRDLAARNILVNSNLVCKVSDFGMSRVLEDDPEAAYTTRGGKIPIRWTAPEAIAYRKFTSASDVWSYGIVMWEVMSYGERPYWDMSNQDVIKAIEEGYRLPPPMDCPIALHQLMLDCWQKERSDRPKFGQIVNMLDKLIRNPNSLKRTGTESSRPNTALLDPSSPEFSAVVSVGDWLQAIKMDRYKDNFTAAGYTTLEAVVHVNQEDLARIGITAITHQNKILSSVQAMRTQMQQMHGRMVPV
Sequence of Tyrosine-protein kinase CSK (Homo sapiens) (P41240 2-450 limits assumed): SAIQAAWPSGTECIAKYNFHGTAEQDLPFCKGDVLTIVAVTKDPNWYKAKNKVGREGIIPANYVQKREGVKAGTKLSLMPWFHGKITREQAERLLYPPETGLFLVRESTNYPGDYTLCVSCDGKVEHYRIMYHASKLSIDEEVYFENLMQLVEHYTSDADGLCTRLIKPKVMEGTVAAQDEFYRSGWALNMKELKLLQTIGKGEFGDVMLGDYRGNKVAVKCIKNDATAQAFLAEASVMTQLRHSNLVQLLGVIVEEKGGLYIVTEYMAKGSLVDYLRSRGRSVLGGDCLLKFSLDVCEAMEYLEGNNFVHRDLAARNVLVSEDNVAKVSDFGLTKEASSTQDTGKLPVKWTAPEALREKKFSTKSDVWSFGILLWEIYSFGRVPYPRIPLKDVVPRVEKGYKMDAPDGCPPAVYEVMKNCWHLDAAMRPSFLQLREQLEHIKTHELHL

SMILES | inhibition [1] [%] | inhibition [2] [%] | inhibition [3] [%] | inhibition [4] [%] | inhibition [5] [%] | inhibition [6] [%] | inhibition [7] [%] | inhibition [8] [%] | inhibition [9] [%] | inhibition [10] [%] | inhibition [11] [%] | inhibition [12] [%] | inhibition [13] [%] | inhibition [14] [%] | inhibition [15] [%] | inhibition [16] [%] | inhibition [17] [%] | inhibition [18] [%] | inhibition [19] [%] | inhibition [20] [%]
CN(c1ccc(NC(=O)Nc2c(Cl)cccc2Cl)cc1)c1ccnc(Nc2cccc(CS(C)(=O)=O)c2)n1 | 19.5 | 11.1 | 26.9 | 2.38 | 5.8 | 1.91 | 8.57 | 4.35 | 7.45 | 1.27 | 2.21 | 2.48 | 3.18 | 3.5 | 7.74 | 7.33 | 7.13 | 10.6 | 33.8 | 4.12
COc1ccc2cc(-c3c(-c4ccncc4)nc(-c4ccc(S(C)(=O)=O)cc4C)n3C)ccc2c1 | 7.9 | -1.21 | -5.12 | 0.26 | 6.12 | 1.94 | 10.5 | 2.4 | 10.6 | 1.37 | 3.3 | 1.66 | 2.57 | 0.22 | 0.86 | 4.84 | 3.83 | 9.07 | 17.6 | 4.7
NC(=O)c1cc(-c2ccncc2)cc(-c2ccccc2)c1N | 16.1 | 4.49 | 27.6 | 8.28 | 18 | 4.58 | 39.7 | 3.24 | 11.9 | 1.64 | 2.91 | 3.41 | 9.94 | 15.2 | 56.3 | 5.37 | 8.77 | 19.8 | 62.8 | 16.5
Fc1ccc(-c2c(-c3ccncc3)nc3n2CCS3)cc1 | 5.05 | 0.56 | -0.39 | -4.84 | -0.06 | 3.61 | 22.2 | 1.81 | 1.46 | 1.14 | 1.49 | 2.41 | 2.54 | -5.85 | -4.53 | -0.6 | 0.35 | 6.26 | 8.11 | 1.66
CN1CCN(CCCNc2nc3ccc(Oc4ccc(NC(=O)Nc5cc(C(F)(F)F)ccc5F)cc4)cc3[nH]2)CC1 | -3.31 | 73.9 | 83.6 | -3.44 | 0.24 | 1 | 0.13 | 0.67 | -4.02 | 0.51 | -2.83 | -0.44 | -4.26 | -3.26 | 2.37 | -0.6 | -0.47 | 6.02 | 25.9 | 9.54
C/C(Nc1ccc(S(N)(=O)=O)cc1)=C1/C(=O)Nc2ccccc21 | -4 | -0.09 | 0.07 | -1.34 | 2.48 | -0.73 | 0.1 | 0.08 | 0.01 | -0.56 | 0.03 | -0.46 | -1.66 | -4.14 | -3.36 | -8.6 | -1.74 | -4.44 | -2.02 | -3.98
NC(=O)c1cc(-c2ccc(F)cc2)cc(-c2ccncc2)c1N | 5.4 | 1.42 | 2.13 | -0.24 | 5.03 | 5.96 | 7.27 | 4.19 | 7.37 | 1.23 | 3.83 | 0.39 | -0.62 | 0.4 | 3.67 | 4.53 | 2.83 | 10.1 | 12.7 | 5.78
